The text below walks through data of PubChem BioAssay (EPA / NIEHS).

Where “and” joins values, the source holds several entries; their conditions need not be identical. Equal values may be shown once. Where a structure was tested more than once in an assay, its records may differ in their call. Calls of active or inactive are those of the source. How the source made its calls, unless noted: active means hit-call score of the fitted dose curve at least 0.9, where 1 is the maximum; inactive means score below 0.9.

Read-out in the first assay: UDP glucuronosyltransferase (UGT1A1), UGT1A1 (gene 54658)
In words: LTEA_HepaRG_UGT1A1: Life Technologies and Expression Analysis (LTEA) Assay for UDP glucuronosyltransferase (UGT1A1) using HepaRG (AID 2283538). The following applies: mRNA level, 48 h; actives raise or lower the signal. The essentials:
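HepaRG, 48 h chemical exposure (top 100 uM, half-log 8-pt, 0.5% DMSO vehicle), duplicate wells; qRT-PCR (TaqMan, Fluidigm array) for UGT1A1 mRNA, housekeeping-normalized; bidirectional curve fit vs DMSO baseline.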
In the case of `CC/C(=C(\c1ccccc1)c1ccc(OCCN(C)C)cc1)c1ccccc1`, the AC50 was 32.1 µM (active) and the molecule was called inactive.
Consider `O=C(c1ccc(OCCN2CCCCC2)cc1)c1c(-c2ccc(O)cc2)sc2cc(O)ccc12`, for which the AC50 is 50 µM (active).
In the case of `CCCCOCCOCCO`, the AC50 is 50 µM (active).
For the molecule `C#C[C@]1(O)CC[C@H]2[C@@H]3CCc4cc(O)ccc4[C@H]3CC[C@@]21C`, the molecule was classed as inactive.
On to `C[C@]12CC[C@@H]3c4ccc(O)cc4CC[C@H]3[C@@H]1CC[C@@H]2O`, for which the AC50 was 10.3 µM (active).
Consider `COC(=O)c1ccc(C(=O)OC)cc1`, for which the molecule was called inactive.
As to `C=C(C)C(N)=O`, the molecule was classed as inactive.

Read-out in the next assay: UDP glucuronosyltransferase (UGT1A6), UGT1A6 (gene 54578)
In words: LTEA_HepaRG_UGT1A6: Life Technologies and Expression Analysis (LTEA) Assay for UDP glucuronosyltransferase (UGT1A6) using HepaRG (AID 2283539). The settings on record: mRNA level, 48 h; actives raise or lower the signal. The essentials: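 Differentiated HepaRG cells, ~100,000/well, were exposed for 48 h in serum-free induction medium with 0.5% DMSO to 8-point half-log series topping at 100 uM, in duplicate. mRNA measured by Fluidigm TaqMan qRT-PCR, normalized to ACTB, GAPDH and POLR2A.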
On to `CC/C(=C(\c1ccccc1)c1ccc(OCCN(C)C)cc1)c1ccccc1`, for which the AC50 was 45.8 µM (active) and the result was inactive.
Take `O=C(c1ccc(OCCN2CCCCC2)cc1)c1c(-c2ccc(O)cc2)sc2cc(O)ccc12`: the AC50 is 50 µM (active).
Regarding `CCCCOCCOCCO`, the molecule was called inactive.
Consider `C#C[C@]1(O)CC[C@H]2[C@@H]3CCc4cc(O)ccc4[C@H]3CC[C@@]21C`, for which the molecule was called inactive.
As for `C[C@]12CC[C@@H]3c4ccc(O)cc4CC[C@H]3[C@@H]1CC[C@@H]2O`, the result was inactive.
For `COC(=O)c1ccc(C(=O)OC)cc1`, the call was inactive.
Regarding `C=C(C)C(N)=O`, the molecule was called inactive.

Read-out in the next assay: X-box binding protein 1 (XBP1), XBP1 (gene 7494)
In words: LTEA_HepaRG_XBP1: Life Technologies and Expression Analysis (LTEA) Assay for X-box binding protein 1 (XBP1) using HepaRG (AID 2283540). The following applies: mRNA level, 48 h; actives raise or lower the signal. The method, then: LTEA_HepaRG is a cell based, multiplexed-readout assay that uses HepaRG, a human liver cell line, with measurements taken at 48 hours after chemical dosing on a 96-well plate.LTEA_HepaRG_XBP1 is one of 102 assay component(s) measured in the LTEA HepaRG cell culture assay. It is a marker of Diseases associated with XBP1 including Major Affective Disorder 7 and Bipolar Disorder.Data from the assay component LTEA_HepaRG_XBP1 was analyzed into 1 endpoint. This assay endpoint, LTEA_HepaRG_XBP1, was analyzed with bidirectional fitting relative to DMSO as the negative control and baseline of activity. Using a type of inducible reporter, measures of mRNA induction for gain or loss-of-signal activity can be used to understand regulation of transcription factor activity. To generalize the intended target to other relatable targets, this assay endpoint is annotated to the dna binding intended target family, where the subfamily is basic leucine zipper.
A total of 1060 chemcials from the ToxCast library were tested in eight-point concentration-response experiments. Cell culture and cytotoxicity assays were conducted at Thermo Fisher Scientific's Custom Services facility (Madison, WI). A single lot of human HepaRG cells (Thermo Fisher Scientific, Frederick, MD) was used for the cell culture experiments. 96-well format collagen type I coated plates of human HepaRG cells were prepared using established methods. Briefly, cryopreserved HepaRG cells were thawed, plated at a density of approximately 100,000 cells/well in HepaRG Thaw, Plate, and General Purpose media (HPRG770, Thermo Fisher Scientific), and incubated for 48 hours. 0.5% DMSO was selected as vehicle control to balance the requisite need of DMSO in HepaRG cultures to maintain differentiation (for example, baseline metabolism, proportions of hepatocytes vs. cholangiocytes), while enabling further hepatic receptor pathway activation (for example, PXR and CAR) in response to chemical exposure. 48 hours after plating, the culture medium was replaced with HepaRG Serum-Free Incudtion Media. Cells were exposed to each test chemical in duplicate and maintained in CO2 incubators for another 48 hours. Chemical plates were thawed to room temperature and 200x concentrations of treatment groups were prepared. 8-point conentration-reponse curves were made with the highest exposure at 100 uM, followed by half-log dilutions, all in 0.5% DMSO. Each test plate contained variouse controls, induction positive controls (1mM phenobarbital), cytotoxicity positive controls ([…] aflatoxin B1), vehicle controls (0.5% DMSO), and total lysis controls (0.5% DMSO). Cell morphology images were taken using an Essen IncuCyte FLR automated microscope, with six 96-well plates imaged in about 24 minutes. Images were captured and exported and JPEG files. Spent culture media was transfered to black-well plates for the LDH assay, and remaining media was sorted at -80 C for later use. Cells were treated with RLT buffer and frozen until shipped for gene expression analysis. Total RNA was isolated from the cell suspension in 75 uL of Buffer RLT (Qiagen, Germantown, MD 20874) by Quintiles/Expression Analysis (Durham, NC) using a custom isolation procedure. Total RNA from each plate well was transferred to a preamplification plate. Fluidigm's 96.96 Dynamic ArrayTM (Fluidigm, Amsterdam, the Netherlands) technology was used for gene expression analyses by quantitative reverse transcription polymerase chain reaction (qRT-PCR, performed by Quintiles/Expression Analysis, Durham, NC)89. Standard TaqManTM Assays (Applied Biosystems/ThermoFisher Scientific, Foster City, CA) were used to assess the expression of 93 genes selected based on their selectivity and sensitivity to important hepatic receptors known to be modulated by environmental chemicals; importance in human hepatocyte functionality; and hepatotoxicity. […]
For the molecule `CC/C(=C(\c1ccccc1)c1ccc(OCCN(C)C)cc1)c1ccccc1`, the AC50 is 45.8 µM (active) and 96.2 µM (active).
On to `O=C(c1ccc(OCCN2CCCCC2)cc1)c1c(-c2ccc(O)cc2)sc2cc(O)ccc12`, for which the AC50 was 50 µM (active).
As to `CCCCOCCOCCO`, the molecule was classed as inactive.
On to `C#C[C@]1(O)CC[C@H]2[C@@H]3CCc4cc(O)ccc4[C@H]3CC[C@@]21C`, for which the molecule was classed as inactive.
In the case of `C[C@]12CC[C@@H]3c4ccc(O)cc4CC[C@H]3[C@@H]1CC[C@@H]2O`, the result was inactive.
Consider `COC(=O)c1ccc(C(=O)OC)cc1`, for which the molecule was classed as inactive.
Consider `C=C(C)C(N)=O`, for which the outcome was inactive.

Read-out in the next assay: not listed separately
In words: LTEA_HepaRG_LDH_cytotoxicity: Cytotoxicity Assessment in the Life Technologies and Expression Analysis (LTEA) Assay (AID 2283563; active means hit-call score of the fitted dose curve at least 0.9, where 1 is the maximum;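 on AC50: LDH activity released into spent culture medium as a marker of cell death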).
Conditions: not given
The essentials:
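Differentiated HepaRG cells in serum-free induction medium, exposed 48 h in duplicate to 8 half-log concentrations up to 100 uM in 0.5% DMSO. Cytotoxicity from LDH measured in spent medium, fit relative to DMSO.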
For the molecule `CC/C(=C(\c1ccccc1)c1ccc(OCCN(C)C)cc1)c1ccccc1`, the AC50 is 63.5 µM (active) and 73.5 µM (active).
As for `O=C(c1ccc(OCCN2CCCCC2)cc1)c1c(-c2ccc(O)cc2)sc2cc(O)ccc12`, the AC50 was 77.4 µM (active).
Turning to `CCCCOCCOCCO`, the result was inactive.
For the molecule `C#C[C@]1(O)CC[C@H]2[C@@H]3CCc4cc(O)ccc4[C@H]3CC[C@@]21C`, the molecule was called inactive.
`C[C@]12CC[C@@H]3c4ccc(O)cc4CC[C@H]3[C@@H]1CC[C@@H]2O`: the outcome was inactive.
With `COC(=O)c1ccc(C(=O)OC)cc1`, the molecule was classed as inactive.
As for `C=C(C)C(N)=O`, the molecule was classed as inactive.
